Reference: PubChem BioAssay (NCI)
Compounds without any hit were thinned out: in the full panel of roughly 83,000, 20% have a hit.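 Each cell line was grown in a 96-well plate and treated with one concentration of compound for 48 hours. Values below 10 were considered active.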 A number with no mark means an inactive call. The source made the active and inactive calls.

Tests used:
Experiment in all cases: NCI-60 one-dose screen, 48 h (100 = growth as untreated, 0 = no growth, -100 = all killed)
Details in all cases: 10 µM unless noted
HCT-15 colon = test system: HCT-15 colon
HT29 colon = test system: HT29 colon
SNB-75 CNS = test system: SNB-75 CNS
SNB-19 CNS = test system: SNB-19 CNS
U251 CNS = test system: U251 CNS
PC-3 prostate = test system: PC-3 prostate
UACC-62 melanoma = test system: UACC-62 melanoma
LOX IMVI melanoma = test system: LOX IMVI melanoma
SK-MEL-28 melanoma = test system: SK-MEL-28 melanoma
SK-MEL-5 melanoma = test system: SK-MEL-5 melanoma

Structure (SMILES) | growth (HCT-15 colon) | growth (HT29 colon) | growth (SNB-75 CNS) | growth (SNB-19 CNS) | growth (U251 CNS) | growth (PC-3 prostate) | growth (UACC-62 melanoma) | growth (LOX IMVI melanoma) | growth (SK-MEL-28 melanoma) | growth (SK-MEL-5 melanoma)
CCOC(=O)c1c(-c2cc(OC)c(OC)c(OC)c2)csc1N | 66.9% | 71.9% | 84.2% | 108% | 97.2% | 88.6% | 88.6% | 95.4% | 91.1% | –
N#Cc1c(-c2cccc(F)c2)cc(-c2ccc(Br)s2)[nH]c1=O | 27.2% | 118% | 61.2% | 78.4% | 56.2% | 78.2% | 57.9% | 61.7% | 71.3% | 68.8%
COc1ccc(-c2nn(-c3ccc(NC(=O)c4ccc(Cl)c(Cl)c4)cc3)cc2-c2ccncc2)cc1Cl | -1.71% (active) | -27.7% (active) | 59.4% | 56.7% | 25% | 26.7% | 24.5% | – | 65.8% | 5.09% (active)
N#Cc1c(O)c2c(c(O)c1C#N)C(=O)c1ccccc1C2=O | 26.9% | 0.694% (active) | 145% | 70.8% | 3.42% (active) | 14.3% | -17.3% (active) | – | 5.91% (active) | -73.1% (active)
Cc1cc(=O)[nH]n1-c1cc(Cl)ccc1N | 92.4% | 102% | 88.4% | 112% | 108% | 106% | – | 94.7% | 115% | 112%
COc1ccc(/C=C(\C#N)c2ccc(OC)cc2)cc1 | 66.2% | 35.6% | 76% | 80.5% | 48.8% | 73.7% | 54.5% | 48.3% | 80.6% | 32%
Cc1ccc(C(=O)Nc2ccccc2N)cc1 | 88% | 79.4% | 82.8% | 81.9% | 74.8% | 70.9% | 52.1% | 89.5% | – | –
COC(=O)c1ccc(C(=O)Nc2ccccc2N)cc1 | 83.9% | 86.9% | 78.4% | 85.6% | 72.1% | 65.3% | 61.2% | 97.7% | 94.6% | –
O=C1C(OCCOc2ccccc2)=C(OCCOc2ccccc2)C(=O)c2ccccc21 | 26.7% | 107% | 69.4% | 57.6% | 18.9% | 44.4% | – | 22.6% | 93.5% | 13.6%
COc1cccc(C2CC(=O)Nc3cc4c(cc32)OCO4)c1OC (stereo not drawn) | 89.4% | 90.6% | 76.3% | 101% | 85.6% | 94.2% | 96.1% | 96.5% | 111% | –
COc1cc2nc(N3CCC[C@H](NC4=CC(=O)c5ccccc5C4=O)C3)nc(N)c2cc1OC | -63.5% (active) | -69.1% (active) | -83.5% (active) | -74.7% (active) | -90.2% (active) | 54.5% | -87.9% (active) | -82.9% (active) | -85.2% (active) | –
O=c1ccc2ccccc2o1 | 98% | 102% | 89.4% | 112% | 104% | 82.2% | 98.4% | 109% | 108% | 107%
C[C@@H](Oc1cc(-c2cnn(C3CC4(CCCNC4)C3)c2)cnc1N)c1c(Cl)ccc(F)c1Cl (stereo partly drawn) | 16.2% | -47.7% (active) | 10.3% | 72.3% | 29.5% | 15.6% | 14.3% | -73% (active) | -67.2% (active) | –
COc1cc(-c2ccc3cc(OC)c(OC)c(OC)c3c2)cc(OC)c1OC | 42.8% | 32.6% | 49.1% | 85.4% | 69% | 49.5% | 68.1% | 62.8% | 61% | –
NC1=NC(c2ccccc2OS(=O)(=O)c2ccc(Br)cc2)n2c(nc3ccccc32)N1 (stereo not drawn) | 102% | 92.1% | 80.2% | 98.1% | 86.9% | 80.1% | 82.7% | – | 102% | 91%
COC(=O)CCC(=O)c1ccccc1 | 102% | 105% | 117% | 102% | 100% | 117% | 104% | – | 108% | 130%

Structure (SMILES) | growth (HCT-15 colon) | growth (HT29 colon) | growth (SNB-75 CNS) | growth (SNB-19 CNS) | growth (U251 CNS) | growth (PC-3 prostate) | growth (UACC-62 melanoma) | growth (LOX IMVI melanoma) | growth (SK-MEL-28 melanoma) | growth (SK-MEL-5 melanoma)
C=CC(=O)N1CC2(CC(n3nc(-c4ccc(Oc5ccccc5)cc4)c4c(N)ncnc43)C2)C1 | 29.2% | 31.7% | -13.6% (active) | 36.6% | 21% | 51.3% | 7.95% (active) | -17.8% (active) | 29% | –
COc1cc(NC(=O)COc2ccccc2)c(C(N)=O)cc1OC | 30.1% | 1.53% (active) | 17.9% | 56% | 17.8% | 30.7% | 51.9% | 59.1% | 70.1% | –
CC(=O)Nc1ccc(Sc2ccc([N+](=O)[O-])o2)cc1 | 2.17% (active) | 26.4% | 58.3% | 118% | 31.9% | 58.9% | – | 5.12% (active) | -8.34% (active) | 59.5%
COc1cc(C(=O)/C=C/c2c(-c3cccs3)nc3sccn23)cc(OC)c1OC | -36.7% (active) | -13.8% (active) | -27.7% (active) | 14.4% | 0.929% (active) | 7.06% (active) | -56.4% (active) | -68.5% (active) | 16.5% | -37.9% (active)
Cn1c2ccccc2c2nn(C(=O)c3ccccc3)c(=O)nc21 | 101% | 105% | 105% | 99% | 112% | 92.4% | 105% | 99.3% | – | –
COc1ccc(-c2nc(Nc3ccc(F)cc3)nc(Nc3ccc4c(c3)nc(C)n4Cc3ccccc3)n2)cc1 | 33.4% | 8.87% (active) | 68% | 60.7% | 39.2% | – | – | 38.9% | 56.6% | 47.1%
C[C@@H](Oc1cc(-c2cnn(C3CC4(CCNCC4)C3)c2)cnc1N)c1c(F)ccc(Cl)c1Cl | 1.76% (active) | -56.6% (active) | -3.45% (active) | 61.6% | 12.1% | 6.2% (active) | -88.1% (active) | -85.8% (active) | -83.4% (active) | –
CN1CCC(OC2c3ccccc3CCc3ccccc32)CC1 | 98.8% | 90.1% | 65.7% | 99.2% | 92.5% | 78.3% | 98.4% | 91.1% | 94.2% | –
CC1(C)CC(=O)C2=C(C1)Nc1cc3c(cc1C2c1ccc(F)cc1)OCO3 (stereo not drawn) | 93.9% | 93.2% | 77.3% | 96.5% | 90.6% | 93.5% | 98.7% | 99.1% | 92.6% | –
COc1ccc(/C=C2\CN(Cc3cn(CCCNc4ccnc5cc(Cl)ccc45)nn3)C/C(=C\c3ccc(OC)c(OC)c3)C2=O)cc1OC | 9.96% (active) | -40.1% (active) | 42.6% | 33% | 0.724% (active) | – | – | -68.9% (active) | 40.1% | 5.86% (active)
NC(=O)c1cc(I)ccc1NC(=O)COc1ccccc1 | 20.1% | 7.08% (active) | 30.8% | 43.1% | 13.5% | 43.4% | 46% | 52.1% | 57.7% | –
Cn1c2ccc(Cl)cc2c2nn(C(=O)c3ccccc3)c(=O)nc21 | 96.7% | 108% | 88.3% | 105% | 103% | 93.2% | 107% | 98.1% | 125% | –
COc1ccc(NC(=O)COc2ccccc2)c(C(N)=O)c1 | 28.8% | 6.77% (active) | 11.5% | 53.4% | 9.36% (active) | 39.9% | 43% | – | 62% | –
O=C(COc1ccc(/C=C2\CSc3ccccc3C2=O)cc1)c1ccc(Cl)cc1 | 108% | 121% | 108% | 92.3% | 104% | – | 83% | 95% | 124% | 116%
COc1cc(/C=C/C(=O)C2=C(/C=C/c3ccc(O)c(OC)c3)NC(=O)NC2c2ccc(O)c(OC)c2)ccc1O (stereo not drawn) | 97.4% | 54.1% | 65.8% | 96.5% | 86.3% | 76.7% | 94.2% | 98.7% | 103% | –
